# Out of some 5,500 compounds screened, about 2,000 (36%) were called active. Another 18% or so got no clear call; they are omitted. Some of the results follow. A number with no mark means an inactive call. Rule as the data show it: active = normalized growth mostly below about 0.91 (no sharp cut-off); inconclusive = no clear call, values can overlap the other calls; inactive = mostly above about 0.92.
# Test: chemical genetic growth profiling, strain panel (AID 1159580);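 also: tested at 20 µM; growth read once vehicle control cultures reached saturation at 30 °C; 1 = growth at the plate median or of vehicle wells; lower values mean less growth of the strain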
# Settings: growth OD
# [1] = S. cerevisiae deletion strains, locus YAL013W, strain DEP1, hits give low values
# [2] = S. cerevisiae deletion strains, locus YBR229C, strain ROT2, hits give low values
# [3] = S. cerevisiae deletion strains, locus YCL061C, strain MRC1, hits give low values
# [4] = S. cerevisiae deletion strains, locus YDL101C, strain DUN1, hits give low values
# [5] = S. cerevisiae deletion strains, locus YDR150W, strain NUM1, hits give low values
# [6] = S. cerevisiae deletion strains, locus YEL061C, strain CIN8, hits give low values
# [7] = S. cerevisiae deletion strains, locus YGR078C, strain PAC10, hits give low values
# [8] = S. cerevisiae deletion strains, locus YHR030C, strain SLT2, hits give low values
# [9] = S. cerevisiae deletion strains, locus YHR087W, strain rtc3, hits give low values
# [10] = S. cerevisiae deletion strains, locus YJL187C, strain SWE1, hits give low values
# [11] = S. cerevisiae deletion strains, locus YJR043C, strain POL32, hits give low values
# [12] = S. cerevisiae deletion strains, locus YJR075W, strain HOC1, hits give low values
# [13] = S. cerevisiae deletion strains, locus YLR039C, strain RIC1, hits give low values
# [14] = S. cerevisiae deletion strains, locus YLR058C, strain SHM2 (second series), hits give low values
# [15] = S. cerevisiae deletion strains, locus YLR085C, strain ARP6, hits give low values
# [16] = S. cerevisiae deletion strains, locus YLR262C, strain YPT6, hits give low values
# [17] = S. cerevisiae deletion strains, locus YML094W, strain GIM5, hits give low values
# [18] = S. cerevisiae deletion strains, locus YMR219W, strain ESC1, hits give low values
# [19] = S. cerevisiae deletion strains, locus YMR263W, strain SAP30, hits give low values
# [20] = S. cerevisiae deletion strains, locus YNL153C, strain GIM3, hits give low values
# [21] = S. cerevisiae deletion strains, locus YNL298W, strain CLA4 (second series), hits give low values
# [22] = S. cerevisiae deletion strains, locus YNL322C, strain KRE1, hits give low values
# [23] = S. cerevisiae deletion strains, locus YNR030W, strain Alg12, hits give low values
# [24] = S. cerevisiae deletion strains, locus YPL055C, strain LGE1, hits give low values
# [25] = S. cerevisiae deletion strains, locus YPL241C, strain CIN2, hits give low values
# [26] = S. cerevisiae deletion strains, locus YPR135W, strain CTF4, hits give low values
# [27] = S. cerevisiae deletion strains, locus YDL134C, strain PPH21, hits give low values
# [28] = S. cerevisiae deletion strains, locus YKL190W, strain CNB1, hits give low values
compound,measurement,setting,value
O=C(NNC(=S)Nc1cccc(Cl)c1)c1cccnc1,normalized growth,[1],1
same,normalized growth,[2],1
same,normalized growth,[3],0.976
same,normalized growth,[4],0.978
same,normalized growth,[5],0.969
same,normalized growth,[6],1.01
same,normalized growth,[7],0.97
same,normalized growth,[8],0.939
same,normalized growth,[9],0.992
same,normalized growth,[10],0.985
same,normalized growth,[11],0.999
same,normalized growth,[12],0.982
same,normalized growth,[13],1.03
same,normalized growth,[14],0.997
same,normalized growth,[15],0.885
same,normalized growth,[16],1.02
same,normalized growth,[17],0.965
same,normalized growth,[18],0.999
same,normalized growth,[19],0.949
same,normalized growth,[20],0.979
same,normalized growth,[21],0.98
same,normalized growth,[22],0.994
same,normalized growth,[23],0.956
same,normalized growth,"S. cerevisiae deletion strains, locus YOL006C, strain TOP1, hits give low values",0.803
same,normalized growth,[24],0.868
same,normalized growth,[25],0.972
same,normalized growth,[26],0.893
O=C(CSCc1c(Cl)cccc1Cl)NNC(=S)NC1CC2C=CC1C2 (centres undefined),normalized growth,[1],0.99
same,normalized growth,[2],0.972
same,normalized growth,[4],0.94
same,normalized growth,[27],0.857 (active)
same,normalized growth,[5],0.956
same,normalized growth,[7],0.97
same,normalized growth,[8],0.838
same,normalized growth,[9],1.06
same,normalized growth,[10],0.979
same,normalized growth,[11],0.971
same,normalized growth,[12],0.973
same,normalized growth,[28],0.762 (active)
same,normalized growth,[13],0.607 (active)
same,normalized growth,[14],1.01
same,normalized growth,[15],0.788
same,normalized growth,[16],0.59 (active)
same,normalized growth,[17],0.827 (active)
same,normalized growth,[18],1.01
same,normalized growth,[19],0.944
same,normalized growth,"S. cerevisiae deletion strains, locus YNL128W, strain TEP1, hits give low values",0.792 (active)
same,normalized growth,[20],0.955
same,normalized growth,[21],0.658 (active)
same,normalized growth,[22],1.02
same,normalized growth,[23],0.781 (active)
same,normalized growth,[24],0.867
same,normalized growth,[25],0.696 (active)
same,normalized growth,[26],0.873
same,normalized growth,"S. cerevisiae strains, strain wild type, hits give low values",0.746 (active)
O=C(NNC(=S)NC1CC2C=CC1C2)c1cccnc1 (centres undefined),normalized growth,[1],0.985
same,normalized growth,[2],0.992
same,normalized growth,[3],0.971
same,normalized growth,[4],0.979
same,normalized growth,[27],0.992
same,normalized growth,[5],0.971
same,normalized growth,[6],0.977
same,normalized growth,[7],0.982
same,normalized growth,[8],0.908
same,normalized growth,[9],1.07
same,normalized growth,[10],0.989
same,normalized growth,[11],0.977
same,normalized growth,[12],0.986
same,normalized growth,[28],0.997
same,normalized growth,[13],0.812
same,normalized growth,[14],0.985
same,normalized growth,[15],0.938
same,normalized growth,[16],0.809 (active)
same,normalized growth,[17],0.962
same,normalized growth,[18],0.993
same,normalized growth,[19],0.984
same,normalized growth,"S. cerevisiae deletion strains, locus YMR307W, strain GAS1, hits give low values",1.22
same,normalized growth,[20],0.993
same,normalized growth,[21],0.958
same,normalized growth,[22],0.993
same,normalized growth,[23],0.979
same,normalized growth,[24],0.979
same,normalized growth,[25],0.964
same,normalized growth,[26],0.92
